# Results filed as inconclusive are left out. Entries that show only a call come without a potency. The source made the active and inactive calls. Calls come from the whole dose curve; as a rule, active = well fitted inhibition curve with a large enough effect; inconclusive = small, poorly fitted or top-dose-only effect; inactive = no such curve, though single readings can be large or run the other way.
# System: Zika virus NS2B-NS3 protease (unlinked complex)
# Assay: Primary screen GU Rhodamine qHTS for Zika virus inhibitors: Unlinked NS2B-NS3 protease assay (AID 1347159); note: nearly all actives have a fitted effect of over 60% in size
# Settings: Recombinant ZIKV NS2B-NS3 protease, Rhodamine110 substrate fluorescence; series mostly up to 107 µM
# Procedure, shortened: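 Enzyme 25 nM in Tris-HCl pH 8.0 + 0.01% Tween 20; compounds up to 114 microM, 15 min RT dark; + Rhod110 substrate 1.5 microM; read t0 and 15 min; delta fluorescence → % inhibition → 4-parameter Hill fit.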
# Potency is the fitted concentration of half-maximal effect.
row,Compound,Potency
1,CC(=O)OC1C(O)C(C)(O)C(/C=C/C(=O)O)C2(C)CCCC(C)(C)C12 (centres undefined),inactive
2,COc1cc(/C=C/C(=O)OCC2OC(OC3(CO)OC(CO)C(O)C3O)C(O)C(O)C2O)ccc1O (centres undefined),inactive
3,C=C(C)[C@@H]1CC[C@]2(C(=O)O)CC[C@]3(C)[C@H](CCC4[C@@]5(C)CCC(=O)C(C)(C)C5C(O)C[C@]43C)C12 (some centres undefined),inactive
4,COC(=O)C(CC1(OC(=O)C(C)C)c2ccccc2N2C(=O)C(C)(C)N(O)C21)n1cnc2ccccc2c1=O (centres undefined),inactive
5,COC(=O)C1=CO[C@@H](O[C@@H]2O[C@H](CO)[C@@H](O)[C@H](O)[C@H]2O)[C@@H]2C(CO)=CC[C@H]12,inactive
6,Cc1ccc(COC(=O)N2CC[C@@H](CNc3ncccn3)[C@@H](F)C2)cc1,inactive
7,CC(=O)O[C@@]1(C)[C@@H]2CC(=C(C)C)C(=O)C[C@@]2(C)CC[C@H]1OC(=O)C1(C)OC1C (some centres undefined),inactive
8,CC1=CC(=O)CC(C)(C)[C@@]1(O)/C=C/C(C)O[C@@H]1O[C@H](CO)[C@@H](O)[C@H](O)[C@H]1O (some centres undefined),inactive
9,CC/C=C\[C@H](O)[C@H](O)C1=C(C)C(=O)[C@]2(O1)C(=O)N[C@@](O)(C(=O)c1ccccc1)[C@@H]2O,inactive
10,CC1(C)CC[C@]2(C(=O)O[C@@H]3O[C@H](CO)[C@@H](O)[C@H](O)[C@H]3O)[C@H](O)C[C@]3(C)C(=CCC4[C@@]5(C)CC[C@H](O[C@@H]6OC[C@@H](O)[C@H](O)[C@H]6O)[C@@](C)(C(=O)O)C5CC[C@]43C)[C@@H]2C1 (some centres undefined),inactive
11,C=C1CC[C@@]2(OC1)O[C@H]1CC3[C@@H]4CC=C5C[C@@H](O)C[C@@H](O[C@@H]6OC[C@H](O)[C@H](O)[C@H]6O[C@@H]6O[C@@H](C)[C@H](O)[C@@H](O)[C@H]6O)[C@]5(C)C4CC[C@]3(C)[C@H]1[C@@H]2C (some centres undefined),inactive
12,CC1(C)CC2C3=CCC4[C@@]5(C)CC[C@H](OC6OCC(O)C(OC7OC(CO)C(O)C(O)C7O)C6O)C(C)(C)C5CC[C@@]4(C)[C@]3(C)C[C@H](O)[C@@]2(CO)[C@H](OC(=O)c2ccccc2)C1 (some centres undefined),inactive
13,CC(=O)OC1CC(C(C)(C)O)OC2CCC3(C)OC4=C(C(=O)C=C5C(C)C(OC(C)=O)C6(C)C(C)OC546)C(O)C3C12C (centres undefined),inactive
14,CC(C)C(O)(CO)CCO[C@@H]1O[C@H](CO[C@H]2OC[C@](O)(CO)[C@H]2O)[C@@H](O)[C@H](O)[C@H]1O (some centres undefined),inactive
15,C#CCCCn1cc(-c2cccc3c2N[C@@H](C)CC(=O)N3)cn1,inactive
16,N#Cc1cccc(-c2c[nH]c3ncnc(N4CCOCC4)c23)c1,inactive
17,C/C=C(\C)C(=O)OC[C@H]1O[C@@H](O[C@H]2[C@@H](O[C@H]3O[C@H](CO)[C@@H](O)[C@H](O)[C@H]3O[C@@H]3O[C@H](CO)[C@@H](O)[C@H](O)[C@H]3O)O[C@H](COC(=O)/C(C)=C/C)[C@@H](O)[C@@H]2O)[C@H](O)[C@@H](O)[C@@H]1O,inactive
18,CC1(C)C(=O)N2c3ccccc3C(O)(CC(C(=O)O)n3cnc4ccccc4c3=O)C2N1O (centres undefined),inactive
19,O=C(NC1Cc2ccccc2N(C[C@@H](O)CO)C1=O)c1cc2cc(Cl)sc2[nH]1 (some centres undefined),inactive
20,CC(C)(O)C(O)C(=O)OCc1ccc(O[C@@H]2O[C@H](CO)[C@@H](O)[C@H](O)[C@H]2O)cc1 (some centres undefined),inactive

row,Compound,Potency
1,COC(=O)C1=C[C@@H](O)[C@@H](O)[C@H](O[C@@H]2O[C@H](CO)[C@@H](O)[C@H](O)[C@H]2OC(=O)/C=C/c2ccccc2)C1,inactive
2,CC(O)CCc1ccc(O[C@@H]2O[C@H](CO)[C@@H](O)[C@H](O)[C@H]2O)cc1 (some centres undefined),inactive
3,C=C1CC2C(C)(CCC(=O)O)C(C(C)(C)O)CCC2(C)C2(C(=O)OC)C(=O)C(C)(O)C(=O)C12C (centres undefined),inactive
4,COC(=O)CCC1(C)C(C(C)(C)O)C(O)CC2(C)Oc3c(C)c4c(c(OC)c3CC21)C(=O)OC4 (centres undefined),inactive
5,Cc1cc(CNC(=O)c2cc(C(=O)NCc3ccc(F)c(C)c3)ncn2)ccc1F,inactive
6,C[C@@H](NC(=O)c1cc(C(=O)N[C@@H](Cc2ccccc2)[C@H](O)CNC2CC2)cc(N(C)S(C)(=O)=O)c1)c1ccccc1,inactive
7,CC(C)C1(O)NC(=O)C(CC2(O)c3ccccc3N3C(=O)C(C)(C)NC32)n2c1nc1ccccc1c2=O (centres undefined),inactive
8,OC[C@H]1O[C@@H](Oc2cc(O)cc(-c3cc4ccc(O[C@@H]5O[C@H](CO)[C@@H](O)[C@H](O)[C@H]5O)cc4o3)c2)[C@H](O)[C@@H](O)[C@@H]1O,inactive
9,CC1CCCCCCCc2cc(O)cc(O)c2C(=O)O1 (centres undefined),39.8 µM (active)
10,Fc1ccc(-c2c3cccc(C(F)(F)F)c3nn2Cc2ccc(F)cc2Cl)cc1,inactive
11,COc1cc(O)cc2c1C(=O)OC(C)CCCCCCC2 (centres undefined),20 µM (active)
12,C=C1CC[C@@]2(OC1)O[C@H]1CC3[C@@H]4CC=C5C[C@H](O[C@H]6OC[C@@H](O)C(O)[C@@H]6O[C@@H]6O[C@@H](C)[C@H](O)[C@@H](O[C@@H]7O[C@H](CO)[C@@H](O)[C@H](O)[C@H]7O)[C@H]6O)C[C@@H](O)[C@]5(C)C4CC[C@]3(C)[C@H]1[C@@H]2C (some centres undefined),inactive
13,CCN=C1N[C@@H]2[C@@H](O)[C@H](O)[C@@H](CO)O[C@@H]2S1,inactive
14,CCC12CCCN3CCc4c(n(c5ccccc45)C(O)C1)C32 (centres undefined),inactive
15,CC1(C)CC[C@]2(C(=O)OC3OC(CO)C(O)C(O)C3O)CC[C@]3(C)C(=CCC4[C@@]5(C)C[C@@H](O)[C@H](OC6OC(C(=O)O)C(O)C(O)C6O)C(C)(C)C5CC[C@]43C)[C@@H]2C1 (some centres undefined),inactive
16,C[C@@H](c1ccccc1)N(C(N)=NC#N)c1cccc2ncccc12,inactive
17,CC1CC(O)/C=C/C(O)/C=C\C(=O)O1 (centres undefined),inactive
18,COc1ccc(/C=C/C(=O)O[C@@H]2[C@@H](O)[C@@H](O)[C@H](O[C@H]3[C@@H]4C=CO[C@@H](O[C@@H]5O[C@H](CO)[C@@H](O)[C@H](O)[C@H]5O)[C@@H]4[C@@]4(CO)O[C@@H]34)O[C@H]2C)cc1,inactive
19,COC1CC(O[C@H]2CC[C@@]3(C)C(=CC[C@]4(O)C3[C@H](O)[C@@H](O)[C@]3(C)[C@@H]([C@H](C)O)CC[C@@]34O)C2)OC(C)C1OC1CC(OC)C(OC2CC(OC)C(OC3OC(C)C(OC4OC(CO)C(O)C(O)C4O)C(OC)C3O)C(C)O2)C(C)O1 (some centres undefined),inactive

# Source: PubChem BioAssay (NCATS)
